# Measured values as given in the supplement of paper PMC8728848.
# About 410 targets per protein were measured; listed, in parts, are those with the strongest signals and a random draw of the rest.
# Key:
# Assay in all cases: glycan array binding signal (z-score within array); higher = stronger binding
# Conditions in all cases: glycan notation: IUPAC condensed, linker removed
# [1] = target: Fuc(a1-2)Gal(b1-4)GlcNAc(b1-2)Man
# Procedure, shortened: (§1)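 Arrays were curated from the Consortium for Functional Glycomics database, 3228 in total, and kept only where the protein sequence was available. Binding is expressed as a within-array Z-score. This score was averaged across arrays of the same protein sequence at different concentrations or buffers and across linkers, and negative values can be read as non-binding.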
# [2] = target: Fuc(a1-2)Gal(b1-4)GlcNAc(b1-2)Man(a1-3)[Fuc(a1-2)Gal(b1-4)GlcNAc(b1-2)Man(a1-6)]Man(b1-4)GlcNAc(b1-4)GlcNAc
# Procedure, shortened: as §1
# [3] = target: Fuc(a1-2)Gal(b1-4)[Fuc(a1-3)]GlcNAc(b1-2)Man(a1-3)[Fuc(a1-2)Gal(b1-4)[Fuc(a1-3)]GlcNAc(b1-2)Man(a1-6)]Man(b1-4)GlcNAc(b1-4)[Fuc(a1-6)]GlcNAc
# Procedure, shortened: as §1
# Fuc(a1-2)Gal6S(b1-4)Glc = target: Fuc(a1-2)Gal6S(b1-4)Glc
# Procedure, shortened: as §1
# [4] = target: Fuc(a1-2)[Gal(a1-3)]Gal(b1-3)GlcNAc(b1-2)Man(a1-3)[Fuc(a1-2)[Gal(a1-3)]Gal(b1-3)GlcNAc(b1-2)Man(a1-6)]Man(b1-4)GlcNAc(b1-4)GlcNAc
# Procedure, shortened: as §1
# [5] = target: Fuc(a1-2)[GalNAc(a1-3)]Gal(b1-3)GlcNAc
# Procedure, shortened: as §1
# [6] = target: Fuc(a1-2)[GalNAc(a1-3)]Gal(b1-4)Glc
# Procedure, shortened: as §1
# [7] = target: Fuc(a1-3)[Gal(b1-4)]GlcNAc(b1-2)Man(a1-3)[Fuc(a1-3)[Gal(b1-4)]GlcNAc(b1-2)Man(a1-6)]Man(b1-4)GlcNAc(b1-4)GlcNAc
# Procedure, shortened: as §1
# [8] = target: Gal(a1-3)Gal(b1-3)[Fuc(a1-4)]GlcNAc(b1-2)Man(a1-3)[Gal(a1-3)Gal(b1-3)[Fuc(a1-4)]GlcNAc(b1-2)Man(a1-6)]Man(b1-4)GlcNAc(b1-4)GlcNAc
# Procedure, shortened: as §1
# [9] = target: Gal(a1-3)[Gal(a1-4)]Gal(b1-4)GlcNAc
# Procedure, shortened: as §1
# [10] = target: Gal(b1-3)GlcNAc(b1-2)[Gal(b1-3)GlcNAc(b1-6)]Man(a1-6)[Gal(b1-3)GlcNAc(b1-2)Man(a1-3)]Man(b1-4)GlcNAc(b1-4)GlcNAc
# Procedure, shortened: as §1
# [11] = target: Gal(b1-3)GlcNAc(b1-6)GalNAc
# Procedure, shortened: as §1
# [12] = target: Gal(b1-3)[Fuc(a1-4)]GlcNAc
# Procedure, shortened: as §1
# Gal(b1-4)GlcNAc(b1-2)Man = target: Gal(b1-4)GlcNAc(b1-2)Man
# Procedure, shortened: as §1
# [13] = target: Gal(b1-4)GlcNAc(b1-2)Man(a1-3)[Gal(b1-4)GlcNAc(b1-2)Man(a1-6)]Man(b1-4)GlcNAc(b1-4)[Fuc(a1-6)]GlcNAc
# Procedure, shortened: as §1
# [14] = target: Gal(b1-4)GlcNAc(b1-2)Man(a1-6)[Man(a1-3)]Man(b1-4)GlcNAc(b1-4)GlcNAc
# Procedure, shortened: as §1
# [15] = target: Gal(b1-4)GlcNAc(b1-3)Gal(b1-4)GlcNAc(b1-3)Gal(b1-4)GlcNAc(b1-3)Gal(b1-4)GlcNAc(b1-3)Gal(b1-4)GlcNAc(b1-2)Man(a1-3)[Gal(b1-4)GlcNAc(b1-3)Gal(b1-4)GlcNAc(b1-3)Gal(b1-4)GlcNAc(b1-3)Gal(b1-4)GlcNAc(b1-3)Gal(b1-4)GlcNAc(b1-2)Man(a1-6)]Man(b1-4)GlcNAc(b1-4)GlcNAc
# Procedure, shortened: as §1
# [16] = target: Gal(b1-4)GlcNAc(b1-3)Gal(b1-4)GlcNAc(b1-3)Gal(b1-4)GlcNAc(b1-3)Gal(b1-4)GlcNAc(b1-3)Gal(b1-4)GlcNAc(b1-3)Gal(b1-4)GlcNAc(b1-2)Man(a1-3)[Gal(b1-4)GlcNAc(b1-3)Gal(b1-4)GlcNAc(b1-3)Gal(b1-4)GlcNAc(b1-3)Gal(b1-4)GlcNAc(b1-3)Gal(b1-4)GlcNAc(b1-3)Gal(b1-4)GlcNAc(b1-2)Man(a1-6)]Man(b1-4)GlcNAc(b1-4)GlcNAc
# Procedure, shortened: as §1
# [17] = target: Gal(b1-4)GlcNAc(b1-3)Gal(b1-4)GlcNAc(b1-3)GalNAc
# Procedure, shortened: as §1
# Gal3S6S(b1-4)GlcNAc = target: Gal3S6S(b1-4)GlcNAc
# Procedure, shortened: as §1
# [18] = target: GalNAc3S(b1-4)[Fuc(a1-3)]GlcNAc
# Procedure, shortened: as §1
# [19] = target: GlcA3S(b1-3)Gal(b1-4)GlcNAc(b1-2)Man
# Procedure, shortened: as §1
# [20] = target: GlcNAc(a1-4)Gal(b1-4)GlcNAc(b1-3)Gal(b1-4)GlcNAc(b1-3)Gal(b1-4)GlcNAc
# Procedure, shortened: as §1
# [21] = target: GlcNAc(b1-2)Man(a1-3)[GlcNAc(b1-4)][GlcNAc(b1-2)Man(a1-6)]Man(b1-4)GlcNAc(b1-4)GlcNAc
# Procedure, shortened: as §1
# [22] = target: GlcNAc(b1-2)[GlcNAc(b1-4)]Man(a1-3)[GlcNAc(b1-2)Man(a1-6)]Man(b1-4)GlcNAc(b1-4)GlcNAc
# Procedure, shortened: as §1
# GlcNAc(b1-3)Gal(b1-4)Glc = target: GlcNAc(b1-3)Gal(b1-4)Glc
# Procedure, shortened: as §1
# [23] = target: GlcNAc(b1-3)Gal(b1-4)GlcNAc(b1-3)Gal(b1-4)GlcNAc
# Procedure, shortened: as §1
# [24] = target: GlcNAc(b1-3)Gal(b1-4)GlcNAc(b1-3)Gal(b1-4)GlcNAc(b1-3)Gal(b1-4)GlcNAc(b1-2)Man(a1-3)[GlcNAc(b1-3)Gal(b1-4)GlcNAc(b1-3)Gal(b1-4)GlcNAc(b1-3)Gal(b1-4)GlcNAc(b1-2)Man(a1-6)]Man(b1-4)GlcNAc(b1-4)[Fuc(a1-6)]GlcNAc
# Procedure, shortened: as §1
# [25] = target: GlcNAc(b1-3)Gal(b1-4)GlcNAc(b1-3)GalNAc
# Procedure, shortened: as §1
# Kdn(a2-6)Gal(b1-4)GlcNAc = target: Kdn(a2-6)Gal(b1-4)GlcNAc
# Procedure, shortened: as §1
# [26] = target: Man(a1-2)Man(a1-3)[Man(a1-2)Man(a1-6)]Man
# Procedure, shortened: as §1
# [27] = target: Man(a1-3)[Man(a1-6)]Man(a1-6)[Man(a1-3)]Man(b1-4)GlcNAc(b1-4)GlcNAc
# Procedure, shortened: as §1
# MurNAc(b1-4)GlcNAc = target: MurNAc(b1-4)GlcNAc
# Procedure, shortened: as §1
# [28] = target: Neu5Ac(a2-3)Gal(b1-3)GalNAc
# Procedure, shortened: as §1
# [29] = target: Neu5Ac(a2-3)Gal(b1-3)]Neu5Ac(a2-3)Gal(b1-4)]GlcNAc
# Procedure, shortened: as §1
# [30] = target: Neu5Ac(a2-3)Gal(b1-4)GlcNAc(b1-2)[Neu5Ac(a2-3)Gal(b1-4)GlcNAc(b1-4)]Man(a1-3)[GlcNAc(b1-4)][Neu5Ac(a2-3)Gal(b1-4)GlcNAc(b1-4)Man(a1-6)]Man(b1-4)GlcNAc(b1-4)GlcNAc
# Procedure, shortened: as §1
# [31] = target: Neu5Ac(a2-3)Gal(b1-4)GlcNAc(b1-3)Gal(b1-4)GlcNAc(b1-3)GalNAc
# Procedure, shortened: as §1
# [32] = target: Neu5Ac(a2-3)[GalNAc(b1-4)]Gal(b1-4)Glc
# Procedure, shortened: as §1
# [33] = target: Neu5Ac(a2-6)Gal(b1-4)GlcNAc(b1-2)Man(a1-3)[Neu5Ac(a2-6)Gal(b1-4)GlcNAc(b1-2)Man(a1-6)]Man(b1-4)GlcNAc(b1-4)GlcNAc
# Procedure, shortened: as §1
# [34] = target: Neu5Ac(a2-8)Neu5Gc(a2-3)Gal(b1-4)GlcNAc
# Procedure, shortened: as §1
# Neu5Gc(a2-3)Gal(b1-4)Glc = target: Neu5Gc(a2-3)Gal(b1-4)Glc
# Procedure, shortened: as §1
# [35] = target: Neu5Gc(a2-6)Gal(b1-4)GlcNAc
# Procedure, shortened: as §1
binder,measurement,setting,value
PX15618A-bth-503-24-503 (Bacteroides thetaiotaomicron) (protein) NKSEDKLSGDDFWAQGNETNAEAFLLSIYNSFRNATMSQRPFLTYSGDMRCAPITAYSTGDKYVAYLANNDMGELRNTYPDDARGGLIMQWDVFYTAIQDANILLAEIDKVPGMDELKRSRFKAEAIFMRSLSYFFIVRAFGDVPYYTNAYNEAPLPRTNMVIVLQNCLADLQPLLDDDPGAEVLPWSYSSYSSKGIRASRGSVIALMMHINLWLVQFDAQNKEQYYRNVVSLGEELERNNGAYSLLDINRSSVIFAGGSDEGLFEIAQNINFNEIFMMNAKFSDNVSYSCLNKSMPLFCYSGDYLMTLFPMYEDDARKELWFDEKIYSTSVSSSAPKEIKKFWNIDTYGNGTITSNSGNQIVFRYAGALLLYAEALAALGTNDTKACELLNRVRNRAHASEINTSGSELMDAIFWERCRELIGEGHYYYDLVRTGKVYNRNYCMNPMTRTNFNVGAWTWPIHRNALKNNTQIGLNLFWE,glycan array binding signal (z-score),[1],-0.103
same,glycan array binding signal (z-score),[2],2.2
same,glycan array binding signal (z-score),[3],0.352
same,glycan array binding signal (z-score),Fuc(a1-2)Gal6S(b1-4)Glc,2.77
same,glycan array binding signal (z-score),[4],-0.62
same,glycan array binding signal (z-score),[5],-0.665
same,glycan array binding signal (z-score),[6],-0.32
same,glycan array binding signal (z-score),[7],-0.28
same,glycan array binding signal (z-score),[8],6.49
same,glycan array binding signal (z-score),[9],3.72
same,glycan array binding signal (z-score),[10],2.47
same,glycan array binding signal (z-score),[11],2.58
same,glycan array binding signal (z-score),[12],-0.361
same,glycan array binding signal (z-score),Gal(b1-4)GlcNAc(b1-2)Man,-0.307
same,glycan array binding signal (z-score),[13],0.092
same,glycan array binding signal (z-score),[14],12.1
same,glycan array binding signal (z-score),[15],2.83
same,glycan array binding signal (z-score),[16],2.95
same,glycan array binding signal (z-score),[17],-0.08
same,glycan array binding signal (z-score),Gal3S6S(b1-4)GlcNAc,3.43
same,glycan array binding signal (z-score),[18],-0.361
same,glycan array binding signal (z-score),[19],-0.619
same,glycan array binding signal (z-score),[20],-0.188
same,glycan array binding signal (z-score),[21],-0.381
same,glycan array binding signal (z-score),[22],-0.803
same,glycan array binding signal (z-score),GlcNAc(b1-3)Gal(b1-4)Glc,-0.199
same,glycan array binding signal (z-score),[23],-0.161
same,glycan array binding signal (z-score),[24],0.037
same,glycan array binding signal (z-score),[25],0.059
same,glycan array binding signal (z-score),Kdn(a2-6)Gal(b1-4)GlcNAc,0.229
same,glycan array binding signal (z-score),[26],-0.505
same,glycan array binding signal (z-score),[27],0.524
same,glycan array binding signal (z-score),MurNAc(b1-4)GlcNAc,0.506
same,glycan array binding signal (z-score),[28],-0.436
same,glycan array binding signal (z-score),[29],0.09
same,glycan array binding signal (z-score),[30],-0.189
same,glycan array binding signal (z-score),[31],-0.707
same,glycan array binding signal (z-score),[32],-0.82
same,glycan array binding signal (z-score),[33],-0.217
same,glycan array binding signal (z-score),[34],13.7
same,glycan array binding signal (z-score),Neu5Gc(a2-3)Gal(b1-4)Glc,-0.471
same,glycan array binding signal (z-score),[35],-0.58
